Source: article PMC7862700, “An all-to-all approach to the identification of sequence-specific readers for epigenetic DNA modifications on cytosine”

Tests used:
Assay in all cases: DAPPL (digital affinity profiling via proximity ligation, sequencing); 10 mM Tris-HCl pH 7.5, 50 mM NaCl, 1 mM DTT, 4% glycerol, room temperature, 30 min; GST-TFs on glutathione beads, 16-mer random dsDNA library, 0.1% formaldehyde crosslink after washing; high values mean tight binding
Conditions in all cases: protein: recombinant; tags: N-terminal GST; dsDNA, one strand shown
FLI1 = target: T1, FLI1 (Homo sapiens, UniProt Q01543 1-452)
T1 sequence: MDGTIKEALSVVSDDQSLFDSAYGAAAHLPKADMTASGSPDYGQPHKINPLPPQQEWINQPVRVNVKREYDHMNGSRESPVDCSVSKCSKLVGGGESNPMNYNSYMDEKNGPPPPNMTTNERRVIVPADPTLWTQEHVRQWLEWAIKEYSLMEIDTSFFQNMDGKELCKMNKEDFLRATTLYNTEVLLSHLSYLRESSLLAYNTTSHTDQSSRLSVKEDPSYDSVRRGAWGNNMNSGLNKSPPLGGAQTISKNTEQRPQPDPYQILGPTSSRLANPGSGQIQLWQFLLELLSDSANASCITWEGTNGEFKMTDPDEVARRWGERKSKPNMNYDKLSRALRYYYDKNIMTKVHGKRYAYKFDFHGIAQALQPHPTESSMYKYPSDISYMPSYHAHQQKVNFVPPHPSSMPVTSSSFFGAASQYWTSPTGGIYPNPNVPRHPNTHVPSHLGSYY
How it was run: (§1)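 In yeast, human transcription factors were expressed with a GST fusion, then pulled down on glutathione beads and given DNA barcodes. Pooled with a tag-only sample, they were exposed to 200 nmole of a 16-mer random double-stranded DNA library (Tris/NaCl/DTT/glycerol buffer, room temperature, 30 min), washed, crosslinked with 0.1% formaldehyde, proximity-ligated using BsaI/T4 ligase for 1 h at 37 °C, PCR-amplified and read on an Illumina NextSeq500. Each hexamer's frequency of reads for a factor, divided by the matching frequency for the tag-only sample, gives the binding signal.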

ELK1 = target: T2, ELK1 (Homo sapiens, UniProt P19419 1-428)
T2 sequence: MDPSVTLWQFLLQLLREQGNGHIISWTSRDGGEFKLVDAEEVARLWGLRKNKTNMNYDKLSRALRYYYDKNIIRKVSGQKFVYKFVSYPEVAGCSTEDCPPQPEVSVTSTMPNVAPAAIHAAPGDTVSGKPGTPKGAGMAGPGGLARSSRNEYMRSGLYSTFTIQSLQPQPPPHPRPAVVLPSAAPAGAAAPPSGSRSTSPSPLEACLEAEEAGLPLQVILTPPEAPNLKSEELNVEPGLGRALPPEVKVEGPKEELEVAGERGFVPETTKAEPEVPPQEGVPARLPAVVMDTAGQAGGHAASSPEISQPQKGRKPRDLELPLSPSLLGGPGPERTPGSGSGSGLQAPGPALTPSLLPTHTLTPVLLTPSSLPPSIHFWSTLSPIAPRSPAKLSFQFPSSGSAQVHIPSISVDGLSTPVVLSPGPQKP
How it was run: as §1

GABPA = target: T3, GABPA (Homo sapiens, UniProt Q06546 1-454)
T3 sequence: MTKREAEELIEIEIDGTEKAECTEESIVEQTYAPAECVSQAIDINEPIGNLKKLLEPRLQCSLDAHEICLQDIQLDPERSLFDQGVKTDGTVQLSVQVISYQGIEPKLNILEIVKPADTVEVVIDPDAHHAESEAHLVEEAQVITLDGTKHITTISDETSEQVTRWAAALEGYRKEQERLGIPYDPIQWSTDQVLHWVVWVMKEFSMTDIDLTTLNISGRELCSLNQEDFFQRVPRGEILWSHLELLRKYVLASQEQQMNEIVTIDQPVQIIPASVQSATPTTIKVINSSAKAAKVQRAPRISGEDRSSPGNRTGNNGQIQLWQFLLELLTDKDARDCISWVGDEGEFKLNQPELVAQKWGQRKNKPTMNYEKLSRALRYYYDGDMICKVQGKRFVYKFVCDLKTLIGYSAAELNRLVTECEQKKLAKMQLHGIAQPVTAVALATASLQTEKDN
How it was run: as §1

ERG = target: T4, ERG (Homo sapiens, UniProt P11308 1-479)
T4 sequence: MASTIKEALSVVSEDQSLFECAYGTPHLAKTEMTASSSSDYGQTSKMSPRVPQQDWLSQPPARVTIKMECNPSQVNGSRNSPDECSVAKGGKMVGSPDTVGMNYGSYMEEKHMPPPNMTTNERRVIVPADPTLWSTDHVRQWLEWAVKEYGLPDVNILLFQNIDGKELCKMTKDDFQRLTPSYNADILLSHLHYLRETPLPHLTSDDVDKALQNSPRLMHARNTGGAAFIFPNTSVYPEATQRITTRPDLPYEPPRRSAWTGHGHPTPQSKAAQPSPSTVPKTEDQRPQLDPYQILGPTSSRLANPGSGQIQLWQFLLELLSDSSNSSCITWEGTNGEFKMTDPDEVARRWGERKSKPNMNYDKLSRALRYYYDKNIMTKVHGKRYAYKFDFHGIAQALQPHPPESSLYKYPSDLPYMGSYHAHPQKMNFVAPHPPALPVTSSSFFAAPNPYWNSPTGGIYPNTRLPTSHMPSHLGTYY
How it was run: as §1

ELF1 = ELF1 (Homo sapiens, UniProt P32519 1-619)
How it was run: as §1

EHF = target: T5, EHF (Homo sapiens, UniProt Q9NZC4 1-300)
T5 sequence: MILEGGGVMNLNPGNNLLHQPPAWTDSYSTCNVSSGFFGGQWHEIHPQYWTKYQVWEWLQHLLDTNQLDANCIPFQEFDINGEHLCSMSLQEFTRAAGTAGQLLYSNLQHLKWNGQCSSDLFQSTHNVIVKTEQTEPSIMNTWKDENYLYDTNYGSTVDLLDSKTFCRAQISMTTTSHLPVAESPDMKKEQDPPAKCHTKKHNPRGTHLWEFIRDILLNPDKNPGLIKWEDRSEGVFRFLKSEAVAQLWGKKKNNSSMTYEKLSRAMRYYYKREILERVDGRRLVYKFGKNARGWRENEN
How it was run: as §1

SPI1 = SPI1 (Homo sapiens, UniProt P17947 1-270)
How it was run: as §1

SPIB = SPIB (Homo sapiens, UniProt Q01892 1-262)
How it was run: as §1

ELK3 = target: T6, ELK3 (Homo sapiens, UniProt P41970 1-407)
T6 sequence: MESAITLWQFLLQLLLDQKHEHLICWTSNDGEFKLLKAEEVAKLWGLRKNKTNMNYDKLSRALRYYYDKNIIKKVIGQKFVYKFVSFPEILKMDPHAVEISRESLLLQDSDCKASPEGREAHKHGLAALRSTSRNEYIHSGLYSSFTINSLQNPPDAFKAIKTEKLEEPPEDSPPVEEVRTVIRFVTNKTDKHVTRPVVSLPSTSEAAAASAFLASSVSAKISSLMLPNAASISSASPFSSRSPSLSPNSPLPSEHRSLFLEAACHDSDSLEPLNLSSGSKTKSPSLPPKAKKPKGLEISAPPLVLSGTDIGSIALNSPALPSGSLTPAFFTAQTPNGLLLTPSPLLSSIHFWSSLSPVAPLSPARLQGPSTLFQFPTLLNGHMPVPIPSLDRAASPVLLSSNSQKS
How it was run: as §1

Chain of ELF1 (P32519 whole entry): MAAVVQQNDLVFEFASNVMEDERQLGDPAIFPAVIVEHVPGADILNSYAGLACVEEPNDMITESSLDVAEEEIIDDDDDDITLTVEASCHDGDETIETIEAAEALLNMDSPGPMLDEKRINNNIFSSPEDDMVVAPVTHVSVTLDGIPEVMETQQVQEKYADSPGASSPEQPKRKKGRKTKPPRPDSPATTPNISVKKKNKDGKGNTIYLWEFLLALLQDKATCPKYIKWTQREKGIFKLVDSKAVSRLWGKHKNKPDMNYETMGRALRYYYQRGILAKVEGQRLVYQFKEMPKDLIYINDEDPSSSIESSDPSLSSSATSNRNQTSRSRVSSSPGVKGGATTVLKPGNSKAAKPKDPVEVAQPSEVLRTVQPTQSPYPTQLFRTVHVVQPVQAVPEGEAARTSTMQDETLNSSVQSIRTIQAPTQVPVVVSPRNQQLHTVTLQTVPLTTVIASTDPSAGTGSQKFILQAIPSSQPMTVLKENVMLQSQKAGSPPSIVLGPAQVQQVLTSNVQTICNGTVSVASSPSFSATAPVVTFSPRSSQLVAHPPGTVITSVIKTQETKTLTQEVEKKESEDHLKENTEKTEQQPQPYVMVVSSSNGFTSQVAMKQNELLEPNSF
Chain of SPIB (Q01892 whole entry): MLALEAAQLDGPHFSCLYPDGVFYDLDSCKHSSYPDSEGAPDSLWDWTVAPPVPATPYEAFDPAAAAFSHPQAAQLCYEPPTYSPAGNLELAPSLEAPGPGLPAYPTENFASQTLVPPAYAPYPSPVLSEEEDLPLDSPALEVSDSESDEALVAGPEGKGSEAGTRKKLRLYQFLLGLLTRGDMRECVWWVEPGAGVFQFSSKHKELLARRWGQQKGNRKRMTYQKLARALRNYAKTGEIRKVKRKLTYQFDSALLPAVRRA

Sequence	binding signal (FLI1)	binding signal (ELK1)	binding signal (GABPA)	binding signal (ERG)	binding signal (ELF1)	binding signal (EHF)	binding signal (SPI1)	binding signal (SPIB)	binding signal (ELK3)
ATACAA	1.19 fold enrichment (6-mer frequency, TF over GST control)	1.15 fold enrichment (6-mer frequency, TF over GST control)	1.14 fold enrichment (6-mer frequency, TF over GST control)	1.1 fold enrichment (6-mer frequency, TF over GST control)	1.21 fold enrichment (6-mer frequency, TF over GST control)	1.15 fold enrichment (6-mer frequency, TF over GST control)	1.07 fold enrichment (6-mer frequency, TF over GST control)	1.09 fold enrichment (6-mer frequency, TF over GST control)	1.31 fold enrichment (6-mer frequency, TF over GST control)
ACGTAT	1.24 fold enrichment (6-mer frequency, TF over GST control)	1.29 fold enrichment (6-mer frequency, TF over GST control)	1.21 fold enrichment (6-mer frequency, TF over GST control)	1.17 fold enrichment (6-mer frequency, TF over GST control)	1.17 fold enrichment (6-mer frequency, TF over GST control)	1.29 fold enrichment (6-mer frequency, TF over GST control)	1.14 fold enrichment (6-mer frequency, TF over GST control)	1.19 fold enrichment (6-mer frequency, TF over GST control)	1.42 fold enrichment (6-mer frequency, TF over GST control)
CACTTA	1.17 fold enrichment (6-mer frequency, TF over GST control)	1.24 fold enrichment (6-mer frequency, TF over GST control)	1.25 fold enrichment (6-mer frequency, TF over GST control)	1.22 fold enrichment (6-mer frequency, TF over GST control)	1.27 fold enrichment (6-mer frequency, TF over GST control)	1.18 fold enrichment (6-mer frequency, TF over GST control)	1.21 fold enrichment (6-mer frequency, TF over GST control)	1.19 fold enrichment (6-mer frequency, TF over GST control)	1.2 fold enrichment (6-mer frequency, TF over GST control)
CTCTGC	1.71 fold enrichment (6-mer frequency, TF over GST control)	1.6 fold enrichment (6-mer frequency, TF over GST control)	1.56 fold enrichment (6-mer frequency, TF over GST control)	1.46 fold enrichment (6-mer frequency, TF over GST control)	1.58 fold enrichment (6-mer frequency, TF over GST control)	1.57 fold enrichment (6-mer frequency, TF over GST control)	1.53 fold enrichment (6-mer frequency, TF over GST control)	1.52 fold enrichment (6-mer frequency, TF over GST control)	1.4 fold enrichment (6-mer frequency, TF over GST control)
GATCCT	1.28 fold enrichment (6-mer frequency, TF over GST control)	1.2 fold enrichment (6-mer frequency, TF over GST control)	1.3 fold enrichment (6-mer frequency, TF over GST control)	1.38 fold enrichment (6-mer frequency, TF over GST control)	1.26 fold enrichment (6-mer frequency, TF over GST control)	1.28 fold enrichment (6-mer frequency, TF over GST control)	1.24 fold enrichment (6-mer frequency, TF over GST control)	1.33 fold enrichment (6-mer frequency, TF over GST control)	1.31 fold enrichment (6-mer frequency, TF over GST control)
TATAAT	1.14 fold enrichment (6-mer frequency, TF over GST control)	1.24 fold enrichment (6-mer frequency, TF over GST control)	1.12 fold enrichment (6-mer frequency, TF over GST control)	1.07 fold enrichment (6-mer frequency, TF over GST control)	1.18 fold enrichment (6-mer frequency, TF over GST control)	1.18 fold enrichment (6-mer frequency, TF over GST control)	1.15 fold enrichment (6-mer frequency, TF over GST control)	1.15 fold enrichment (6-mer frequency, TF over GST control)	1.22 fold enrichment (6-mer frequency, TF over GST control)
ACATCT	1.39 fold enrichment (6-mer frequency, TF over GST control)	1.35 fold enrichment (6-mer frequency, TF over GST control)	1.35 fold enrichment (6-mer frequency, TF over GST control)	1.34 fold enrichment (6-mer frequency, TF over GST control)	1.38 fold enrichment (6-mer frequency, TF over GST control)	1.3 fold enrichment (6-mer frequency, TF over GST control)	1.4 fold enrichment (6-mer frequency, TF over GST control)	1.27 fold enrichment (6-mer frequency, TF over GST control)	1.44 fold enrichment (6-mer frequency, TF over GST control)
CTCGAC	1.49 fold enrichment (6-mer frequency, TF over GST control)	1.47 fold enrichment (6-mer frequency, TF over GST control)	1.53 fold enrichment (6-mer frequency, TF over GST control)	1.47 fold enrichment (6-mer frequency, TF over GST control)	1.53 fold enrichment (6-mer frequency, TF over GST control)	1.46 fold enrichment (6-mer frequency, TF over GST control)	1.34 fold enrichment (6-mer frequency, TF over GST control)	1.33 fold enrichment (6-mer frequency, TF over GST control)	1.36 fold enrichment (6-mer frequency, TF over GST control)
